Experimental data as given in PubChem BioAssay AID1259412 (Laboratorio de Genomica e Expressao (LGE), UNICAMP, 2018).
Active and inactive are the calls of the source. The rule behind the calls is not given here.

Each compound was assayed on alternative oxidase (AOX) (assay: AOX inhibitors, oxygen consumption, profiling panel (AID 1259412)). Conditions: AOX-dependent respiration, at 500 µM, stronger effect = lower value.
For `COc1cc(NC(=O)c2cccc(F)c2)cc(OC)c1OC`, the O2 uptake (% of control) was 98.7% (inactive).
`O=C(Nc1cccc(OCc2ccccc2)c1)c1cccc(Br)c1` was tested, and the O2 uptake (% of control) was 88.7% (active).
For `O=C(Nc1cccc(F)c1)c1ccccc1`, the O2 uptake (% of control) was 43.6% (active).
With `Cc1cccc(C(=O)Nc2cccc(I)c2)c1` the O2 uptake (% of control) was 13.3% (active).
With `O=C(NCc1ccc2c(c1)OCO2)c1cccc(F)c1` the O2 uptake (% of control) was 36.9% (active).
For `N#Cc1cccc(C(=O)Nc2ccccc2)c1`, the O2 uptake (% of control) was 69.6% (active).
With `COc1cccc(C(=O)Nc2cccc(OCc3ccccc3)c2)c1` the O2 uptake (% of control) was 79% (active).
In the case of `N#Cc1cccc(C(=O)Nc2cccc(OCc3ccccc3)c2)c1`, the O2 uptake (% of control) is reported as 39.1% (active).
For `COc1cc(NC(=O)c2cccc(C)c2)cc(OC)c1OC`, the O2 uptake (% of control) was 66.4% (active).
For `O=C(Nc1ccccc1)c1cccc(F)c1`, the O2 uptake (% of control) was 61.8% (active).
With `O=C(Nc1ccccc1)c1ccccc1` the O2 uptake (% of control) was 67.2% (active).
In the case of `O=C(Nc1cccc(F)c1)c1cccc(F)c1`, the O2 uptake (% of control) is reported as 52.3% (active).
With `COc1cccc(C(=O)Nc2cccc([N+](=O)[O-])c2)c1` the O2 uptake (% of control) was 31.9% (active).
In the case of `COc1cc(NC(=O)c2cccc(Cl)c2)cc(OC)c1OC`, the O2 uptake (% of control) is reported as 81.5% (active).
For `O=C(Nc1cccc([N+](=O)[O-])c1)c1cccc(Br)c1`, the O2 uptake (% of control) was 23.6% (active).
`Cc1cccc(C(=O)Nc2cccc(OCc3ccccc3)c2)c1` was tested, and the O2 uptake (% of control) was 67.8% (active).
`COc1cccc(C(=O)Nc2ccc(N3CCOCC3)cc2)c1` was tested, and the O2 uptake (% of control) was 92.3%.
With `N#Cc1cccc(C(=O)Nc2cccc(I)c2)c1` the O2 uptake (% of control) was 32.6% (active).
With `O=C(Nc1cccc(I)c1)c1cccc(Cl)c1` the O2 uptake (% of control) was 13.2% (active).
With `O=C(Nc1cccc(I)c1)c1cccc(Br)c1` the O2 uptake (% of control) was 14.3% (active).
In the case of `O=C(Nc1cccc(I)c1)c1ccccc1I`, the O2 uptake (% of control) is reported as 13.1% (active).
For `N#Cc1cccc(C(=O)Nc2cccc(F)c2)c1`, the O2 uptake (% of control) was 53.5% (active).
`Cc1cccc(C(=O)NCc2ccc3c(c2)OCO3)c1` was tested, and the O2 uptake (% of control) was 25.8% (active).
In the case of `Cc1cccc(C(=O)Nc2ccc(N3CCOCC3)cc2)c1`, the O2 uptake (% of control) is reported as 84.8% (inactive).
With `O=C(Nc1cccc(OCc2ccccc2)c1)c1cccc(Cl)c1` the O2 uptake (% of control) was 76.1% (active).
`CCN(CC)CCNC(=O)c1ccccc1` was tested, and the O2 uptake (% of control) was 78.4% (active).
With `N#Cc1cccc(C(=O)Nc2cccc(Br)c2)c1` the O2 uptake (% of control) was 21.3% (active).
`COc1cccc(C(=O)Nc2cccc(F)c2)c1` was tested, and the O2 uptake (% of control) was 44.5% (active).
`O=C(Nc1cccc(Cl)c1)c1ccccc1` was tested, and the O2 uptake (% of control) was 21.5% (active).
For `O=C(NCc1ccc2c(c1)OCO2)c1cccc(Cl)c1`, the O2 uptake (% of control) was 14.2% (active).
With `O=C(Nc1cccc([N+](=O)[O-])c1)c1cccc(F)c1` the O2 uptake (% of control) was 44.8% (active).
`O=C(Nc1cccc(OCc2ccccc2)c1)c1cccc(F)c1` was tested, and the O2 uptake (% of control) was 41.2% (active).
With `N#Cc1cccc(C(=O)Nc2ccccc2C(N)=O)c1` the O2 uptake (% of control) was 95.7% (inactive).
`O=C(Nc1ccccc1)c1cccc(Br)c1` was tested, and the O2 uptake (% of control) was 19.3% (active).
In the case of `O=C(Nc1cccc(Br)c1)c1ccccc1I`, the O2 uptake (% of control) is reported as 10.4% (active).
In the case of `Nc1cccc(S(=O)(=O)c2cccc(NC(=O)c3ccccc3)c2)c1`, the O2 uptake (% of control) is reported as 98.2% (inactive).
For `O=C(Nc1ccc(N2CCOCC2)cc1)c1cccc(F)c1`, the O2 uptake (% of control) was 86.3% (inactive).
`O=C(Nc1ccc(N2CCOCC2)cc1)c1ccccc1I` was tested, and the O2 uptake (% of control) was 59.6% (active).
`COc1cc(NC(=O)c2ccccc2)cc(OC)c1OC` was tested, and the O2 uptake (% of control) was 61.1% (active).
